From PubChem BioAssay AID1224861 (National Center for Advancing Translational Sciences (NCATS), 2016)
Records with an inconclusive call do not appear. Values without a mark were called inactive. The source made the active and inactive calls. The call rests on the fitted dose curve; in most records, active means well fitted cell-killing curve with a large enough effect; inconclusive means small, poorly fitted or top-dose-only effect, or effect the other way; inactive means flat fitted curve, though single readings scatter.

Assay: Compound cytotoxicity measured by an ATP content assay as a counter-screen for lead compounds in human astrocytes
Details: human astrocytes viability, ATP luminescence; series mostly up to 46.1 µM; activity change, negative = cytotoxicity: at the top concentration
Procedure, shortened: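 Human astrocytes seeded 16–20 h beforehand at 37 C, 5% CO2, then exposed to compounds for set times (e.g. 6, 24 or 72 h). ATP content reagent added 1:1, 10 min room temperature; luminescence converted to percent inhibition of viability.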

In the case of Cc1csc(NC(=O)c2sc3nc4c(c(C(F)(F)F)c3c2N)CCC4)n1, the Potency was 3.46 µM (active).
In the case of CS(=O)(=O)c1ccc(-c2cn3ccccc3n2)cc1, the Potency was 8.69 µM (active).
In the case of [O-][n+]1ccccc1SSc1cccc[n+]1[O-], the Potency was 0.112 µM (active).
With O=C(O)c1cccc(-c2noc(-c3ccccc3F)n2)c1 the Potency was 5.48 µM (active).
With O=C1c2ccccc2-[n+]2ccc3c([nH]c4ccccc43)c21 the Potency was 4.35 µM (active).
For NC(N)=NN=C(/C=C/c1ccc([N+](=O)[O-])o1)/C=C/c1ccc([N+](=O)[O-])o1, the Potency was 3.46 µM (active).

In order of rising “activity change, negative = cytotoxicity” value:
1. CC[C@@]1(O)C[C@H](O[C@H]2C[C@H](N(C)C)[C@H](O[C@H]3C[C@H](O)[C@H](O[C@H]4CCC(=O)[C@H](C)O4)[C@H](C)O3)[C@H](C)O2)c2c(cc3c(c2O)C(=O)c2c(O)cccc2C3=O)[C@@H]1C(=O)OC  -27.8%
2. Cc1ccc(O)c(-n2nc3ccccc3n2)c1  -22.7%
3. O=C(O)c1cc([N+](=O)[O-])ccc1NCCCc1ccccc1  -21.8%
4. CCCCC1C(=O)N(c2ccccc2)N(c2ccc(O)cc2)C1=O (configuration not stated)  -16.9%
5. O=c1c2ccccc2nc2n1CCc1c-2[nH]c2ccccc12  -15.3%
6. CC(=O)Oc1cccc2c1C(=O)c1c(OC(C)=O)cc(C(=O)O)cc1C2=O  -14.1%
7. Cc1oncc1C(=O)Nc1ccc(C(F)(F)F)cc1  -12.6%
8. Nc1cc(C(F)(F)F)ccc1S  -10.8%
9. C[C@H](NC(=O)C(=O)Nc1ccccc1C(C)(C)C)C(=O)N[C@@H](CC(=O)O)C(=O)COc1c(F)c(F)cc(F)c1F  -9.95%
10. c1ccc(CCNc2nc(-c3ccccc3)cs2)cc1  -6.7%
11. CCN1CCC(n2cc(CNc3cc(Cl)c4ncc(C#N)c(Nc5ccc(F)c(Cl)c5)c4c3)nn2)CC1  -4.32%
12. O[C@@H](COc1cccc2ncccc12)CN1CCN(C2c3ccccc3[C@@H]3[C@H](c4ccccc42)C3(F)F)CC1 (some centres not stated)  -4.19%
13. O=c1oc2cc(O)ccc2s1  -3.03%
14. O=c1cc(-c2ccccc2)oc2cc(O)c(O)c(O)c12  -2.73%
15. O=S(=O)(O)CCSSCCS(=O)(=O)O  -2.01%
16. O=c1cc(-c2ccccc2)oc2cc(O)cc(O)c12  -1.78%
17. N#C/C(=C\c1ccc(O)c(O)c1)C(=O)Nc1ccccc1  -1.6%
18. Cc1c(N)c(=O)n(-c2ccccc2)n1C  -1.57%
19. CN(C)c1cc(NC(=O)CNC(C)(C)C)c(O)c2c1C[C@@H]1C[C@H]3[C@H](N(C)C)C(=O)C(C(N)=O)=C(O)[C@@]3(O)C(=O)C1=C2O  -1.32%
20. C[C@@H]1CCN(C(=O)CC#N)C[C@H]1N(C)c1ncnc2[nH]ccc12  0.0793%
21. CCCCCCCCCCCC(=O)[O][Sn]([CH2]CCC)([CH2]CCC)[O]C(=O)CCCCCCCCCCC  1.27%
22. CC1(C)Cc2c(sc(NC(=S)NC(=O)c3ccccc3)c2C(=O)O)CO1  1.95%
23. O=C(/C=C/c1ccccc1)NCCO  2.38%
24. CC(=O)OC(C)OC(=O)C(C)c1ccc(-c2ccccc2)c(F)c1 (configuration not stated)  7.3%
25. CN1CC(=O)N/C1=N/C(=O)Nc1cccc(Cl)c1  10.6%
26. COc1cc(NC(C)CCCN)c2ncccc2c1 (configuration not stated)  10.6%
27. O=C(O)c1ccccc1NCCc1ccccc1  11.8%
28. CC1=C(CO)C(=O)O[C@@H]([C@@H](C)[C@H]2CC[C@H]3[C@@H]4C[C@H]5O[C@]56[C@@H](O)C=CC(=O)[C@]6(C)[C@@H]4CC[C@]23C)C1  14.6%
29. CCCCCCOc1ccccc1C(N)=O  15.9%

With CN1CCN(c2cc3c(nn2)Oc2ccccc2N3C)CC1 the “activity change, negative = cytotoxicity” value was 9.89% [at 23.8 µM].

For CN(C)c1ccc(N=NS(=O)(=O)O)cc1, the “activity change, negative = cytotoxicity” value was -26.6% [at 88.3 µM].
